Screening data from PubChem.
Most compounds without a hit are left out; they make up all but 3.4% or so of the library.
FBW7 act: human FBW7 E3 ligase activation, primary screen; Q969H0; AlphaScreen FBW7–phospho-cyclin E peptide binding, activator screen; normalized activity (activation), % at 26.1 µM; 0.13% of 650,000 active; in the data active = normalized activity above about 1.9%;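 note: purified mutant Fbw7 with reduced substrate affinity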
GPR151 activ: activators of human GPR151. Q8TDV0. PathHunter beta-arrestin GPR151 cells, luminescence. activation, % at 11.2 µM. 1% of 650,000 active; in the data active = activation above about 4.9%
MITF primary: human MITF inhibition, primary screen | 0.91% of 650,000 active | AlphaScreen MITF homodimerization, bead proximity signal | inhibition, % at 2.6 µM | AID 1259374; in the data active = inhibition above about 50%
Target sequence (O75030 whole entry, looked up): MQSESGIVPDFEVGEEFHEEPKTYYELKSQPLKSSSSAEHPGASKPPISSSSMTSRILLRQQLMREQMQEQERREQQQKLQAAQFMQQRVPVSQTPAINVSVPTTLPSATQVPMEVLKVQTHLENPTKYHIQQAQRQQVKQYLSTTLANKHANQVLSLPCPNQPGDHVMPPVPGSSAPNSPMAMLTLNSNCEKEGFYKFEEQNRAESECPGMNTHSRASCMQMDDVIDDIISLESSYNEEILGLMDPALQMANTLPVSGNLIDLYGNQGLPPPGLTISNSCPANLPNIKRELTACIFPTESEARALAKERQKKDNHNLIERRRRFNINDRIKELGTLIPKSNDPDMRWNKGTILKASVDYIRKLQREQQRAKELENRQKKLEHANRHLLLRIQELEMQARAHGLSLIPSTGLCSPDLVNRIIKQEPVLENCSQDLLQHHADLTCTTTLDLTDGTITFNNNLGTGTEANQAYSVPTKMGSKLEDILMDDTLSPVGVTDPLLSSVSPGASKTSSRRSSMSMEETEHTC
TEAD-YAP inh: TEAD-YAP interaction inhibition | HEK-TIYL cells, TEAD-Gal4/YAP UAS-luciferase luminescence | inhibition, % at 9.12 µM | 1.4% of 640,000 active; in the data active = inhibition above about 32%
A number is an active result; . = inactive; / = no result given.

SMILES	FBW7 act	GPR151 activ	MITF primary	TEAD-YAP inh
Cc1onc(-c2ccccc2)c1C(=O)Nc1ncc([N+](=O)[O-])s1	.	.	.	38
O=[N+]([O-])c1ccc(O)c(/C=N/Nc2ccc(Cl)nn2)c1	.	.	.	46
O=C1NN(c2cccc(Cl)c2)C(=O)/C1=C/c1cc([N+](=O)[O-])ccc1O	.	.	.	.
Cc1ccc(C(=O)NC2CCCCCC2)cc1	.	.	.	49.2
NC(C(=O)N1CCC(Nc2ccc3cnccc3c2)CC1)c1ccc(-c2ccccc2)cc1 (configuration not stated)	.	.	.	.
O=C(c1cc(-c2cccs2)[nH]n1)N1CCN(c2ccccc2F)CC1	.	.	.	.
O=C(NCc1nc2ccccc2[nH]1)c1ccnc(-c2ccc(N3CCOCC3)nc2)c1	.	.	.	32
COc1cc(C(=O)NNC(=O)c2cccc(Cl)c2)cc(OC)c1OC	.	.	.	.
COC(=O)c1ccc([C@@H]2C[C@H]3CN(Cc4ccccc4C)C(=O)[C@]34CCCN24)cc1	.	.	.	.
COc1cc(OC)cc(C(=O)N/N=C(\C)CC(=O)Nc2ccccc2C(F)(F)F)c1	.	.	.	49.5
c1ccc2nc(-c3nc4ccccc4o3)ccc2c1	.	.	.	77
COc1cccc(C(=O)Nc2ccc(-c3ccccc3)cc2)c1	.	.	.	.
CC(=O)NC(Cc1ccccc1)C(=O)NC1CCN(C(=O)c2ccc(Cl)cc2)CC1 (configuration not stated)	.	.	.	.
N#Cc1sc(NC(=O)c2ccc(Br)cc2)nc1Cl	.	.	.	47
O=C(c1ccc(Br)o1)N1CCN(c2ccc([N+](=O)[O-])cc2Cl)CC1	.	.	.	.
Cc1ccnc(NC(=O)/C=C/c2cccs2)c1	.	.	.	55
O=C(NN1C(=O)c2ccccc2NC1c1ccccc1O)c1ccc([N+](=O)[O-])cc1 (configuration not stated)	.	.	.	.
COc1ccccc1NC(=O)Cn1cnc2sc(C(=O)Nc3ccc(C)c(F)c3)c(C)c2c1=O	1.9	.	.	.
CCCCCOC(=O)C1=C(C)N(C)C(=O)NC1c1ccc([N+](=O)[O-])cc1 (configuration not stated)	.	.	.	.
Cc1cc(NCCO)nc(Nc2ccc(-n3ccnc3)cc2)n1	.	.	.	.
O=C(O)C1CCCCC1C(=O)Nc1ccc2c(c1)OCCO2 (configuration not stated)	.	.	.	61.7
NC(=O)c1cnc(-c2ccc(N3CCOCC3)nc2)s1	.	.	.	63
COc1ccc(C2C=C(c3ccc(Cl)cc3)Nc3nnnn32)cc1OC (configuration not stated)	.	.	.	.
COc1ccc(-n2ncc3c(=O)n(CC(=O)N4CCCCC4)cnc32)cc1	.	.	.	.
O=C(CN1CCCc2ccccc21)N/N=C/c1ccccc1	.	.	.	.
SMILES	FBW7 act	GPR151 activ	MITF primary	TEAD-YAP inh
Cc1ccc2cc3c(nc2c1)-c1ccccc1C3	.	.	.	60.2
COc1ccc(-c2nc(N)c3ncn(-c4ccsc4)c3n2)cc1	.	.	.	36.3
O=C(O)c1ccc(-c2cnc3ccc(NCc4ccc5c(c4)OCO5)nn23)cc1	.	.	.	.
Cc1cccc(NC(=O)CC2(CC(=O)O)CCCC2)c1	.	.	.	.
COc1ccc(N(CC(=O)NC2CCCC2)S(C)(=O)=O)c(OC)c1	.	.	.	.
c1ccc2oc(-c3ccc(-c4nc5ccccc5o4)cc3)nc2c1	.	.	.	.
Cc1ccc(Cn2c(CN3CCC(C)CC3)nc3c2c(=O)n(C)c(=O)n3C)cc1	.	.	.	.
O=S(=O)(NCC1CCCO1)c1ccc(Cc2ccc(S(=O)(=O)NCC3CCCO3)cc2)cc1 (configuration not stated)	.	.	.	43
Cc1ccc(C)c(NC(=O)CSc2nnc(CNC(=O)c3ccco3)n2-c2ccc(Cl)c(Cl)c2)c1	.	.	.	.
O=C(CSc1cnc2ccccc2n1)c1ccc(F)cc1	.	.	.	49.2
N#C/C(=C/c1ccc(O)cc1)c1ccc(C#N)cc1	.	.	.	45
COc1ccc(NC(=O)c2cc3cccc(OC)c3oc2=Nc2ccc(C(=O)O)cc2)c(OC)c1	.	.	.	.
O=C(COC(=O)c1ccc([N+](=O)[O-])o1)NC(=O)Nc1ccc2c(c1)OCCO2	.	.	.	37
CC(C)(C)c1ccc(OCC(=O)c2ccc(O)cc2O)cc1	.	.	.	96.0
O=C(Cc1ccc2c(c1)OCO2)Nc1cc(Nc2ccccc2-c2ncn[nH]2)c(F)cn1	.	.	.	54
Cc1cc(C)cc(NS(=O)(=O)c2ccc3c4c2CC(=O)N4CC(C)S3)c1 (configuration not stated)	.	.	.	34
S=c1[nH]c2ccccc2n2c(=S)[nH]nc12	.	.	.	.
Cc1ccc(/C=C/C(=O)NCC(=O)N2CCC(N(C)C3CCCC3)CC2)cc1	.	.	.	.
COc1ccc(C(=O)Nn2c(SCc3ccc([N+](=O)[O-])cc3)nc3ccccc3c2=O)cc1	.	.	.	48.9
COC(c1cccs1)c1c[nH]c2ccccc12 (configuration not stated)	.	.	.	.
COc1ccc(-c2cc3ccc(O)cc3oc2=O)cc1	.	.	.	70
O=c1[nH]c(N/N=C/c2ccc(O)cc2)nnc1Cc1ccccc1	.	.	.	.
CCN=c1scc(-c2ccccc2F)n1/N=C/c1ccc2c(c1)OCCO2	.	.	.	51
CSc1ccc(CN2CCN(S(C)(=O)=O)CC2)cc1	.	.	.	47
COC(=O)C1=C(C)NC(=S)NC1c1c(OC)ccc2ccccc12 (configuration not stated)	.	.	.	.
Cn1cc(-c2ccc3cnc(Nc4ccc(N5CCOCC5)cc4)nc3c2)cn1	.	.	.	60
Cc1cc(S(=O)(=O)NCc2ccncc2)c(C)c(C)c1C	.	.	.	43
COc1cccc(NC2=C(Cl)C(=O)N(c3ccc(C)cc3)C2=O)c1	.	.	.	.
CC(=O)Nc1ccc(Nc2cc(C)nc(Nc3nccc4ccccc34)n2)cc1	.	.	.	65
N#Cc1ccc(OCC(=O)NN=C2CCCC2)cc1	.	.	.	.
